# According to paper PMC7862700, “An all-to-all approach to the identification of sequence-specific readers for epigenetic DNA modifications on cytosine”:
# What was measured:
# Assay in all cases: DAPPL (digital affinity profiling via proximity ligation, sequencing); 10 mM Tris-HCl pH 7.5, 50 mM NaCl, 1 mM DTT, 4% glycerol, room temperature, 30 min; GST-TFs on glutathione beads, 16-mer random dsDNA library, 0.1% formaldehyde crosslink after washing; high values mean tight binding
# FEV = target: T1, FEV (Homo sapiens, UniProt Q99581 1-238); settings: protein: recombinant; tags: N-terminal GST; dsDNA, one strand shown
# T1 sequence: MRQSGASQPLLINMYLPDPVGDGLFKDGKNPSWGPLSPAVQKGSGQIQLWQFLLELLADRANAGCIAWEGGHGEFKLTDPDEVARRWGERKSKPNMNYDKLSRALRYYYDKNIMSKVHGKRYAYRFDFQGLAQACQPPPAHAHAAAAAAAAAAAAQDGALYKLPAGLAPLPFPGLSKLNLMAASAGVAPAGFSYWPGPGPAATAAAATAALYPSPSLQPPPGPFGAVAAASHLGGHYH
# Method in brief: (§1)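 Beads coated with glutathione captured GST-fused human transcription factors that had been expressed in yeast, and the factors were then given DNA barcodes and pooled with a tag-only sample. The pools were incubated with 200 nmole of a random double-stranded 16-mer DNA library in Tris/NaCl/DTT/glycerol buffer for 30 min at room temperature, washed, crosslinked with 0.1% formaldehyde and proximity-ligated with BsaI/T4 ligase at 37 °C for 1 h. PCR amplification and Illumina NextSeq500 sequencing came last. Binding signal is each hexamer's read frequency for a factor divided by its frequency for the tag-only sample.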
# ETV5 = ETV5 (Homo sapiens, UniProt P41161 1-510); settings: protein: recombinant; tags: N-terminal GST; dsDNA, one strand shown
# Method in brief: as §1
# HSF1 = HSF1 (Homo sapiens, UniProt Q00613 1-529); settings: protein: recombinant; tags: N-terminal GST; chain copies: 3; dsDNA, one strand shown
# Method in brief: as §1
# SPIC = target: T2, SPIC (Homo sapiens, UniProt Q8N5J4 1-248); settings: protein: recombinant; tags: N-terminal GST; dsDNA, one strand shown
# T2 sequence: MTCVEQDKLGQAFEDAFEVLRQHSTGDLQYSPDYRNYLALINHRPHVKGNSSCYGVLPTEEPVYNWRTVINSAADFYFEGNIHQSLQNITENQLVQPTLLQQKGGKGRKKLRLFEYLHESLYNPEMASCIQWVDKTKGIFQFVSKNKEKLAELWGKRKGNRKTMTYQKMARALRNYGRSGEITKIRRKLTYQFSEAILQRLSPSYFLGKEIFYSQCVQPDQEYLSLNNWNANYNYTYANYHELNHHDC
# Method in brief: as §1
# ELF4 = ELF4 (Homo sapiens, UniProt Q99607 1-663); settings: protein: recombinant; tags: N-terminal GST; dsDNA, one strand shown
# Method in brief: as §1
# ELK4 = target: T3, ELK4 (Homo sapiens, UniProt P28324-2 1-405); settings: protein: recombinant; tags: N-terminal GST; dsDNA, one strand shown
# T3 sequence: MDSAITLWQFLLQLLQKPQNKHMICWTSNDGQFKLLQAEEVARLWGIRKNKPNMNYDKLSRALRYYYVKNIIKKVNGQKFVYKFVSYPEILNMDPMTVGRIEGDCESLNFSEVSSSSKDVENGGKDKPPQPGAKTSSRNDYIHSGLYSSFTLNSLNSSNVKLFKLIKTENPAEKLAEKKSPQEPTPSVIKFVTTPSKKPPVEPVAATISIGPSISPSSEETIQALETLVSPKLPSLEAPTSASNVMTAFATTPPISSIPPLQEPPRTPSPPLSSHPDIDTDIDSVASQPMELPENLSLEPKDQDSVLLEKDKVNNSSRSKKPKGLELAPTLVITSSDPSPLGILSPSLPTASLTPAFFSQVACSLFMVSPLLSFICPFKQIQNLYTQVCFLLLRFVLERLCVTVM
# Method in brief: as §1
# ETV2 = target: T4, ETV2 (Homo sapiens, UniProt O00321 1-342); settings: protein: recombinant; tags: N-terminal GST; dsDNA, one strand shown
# T4 sequence: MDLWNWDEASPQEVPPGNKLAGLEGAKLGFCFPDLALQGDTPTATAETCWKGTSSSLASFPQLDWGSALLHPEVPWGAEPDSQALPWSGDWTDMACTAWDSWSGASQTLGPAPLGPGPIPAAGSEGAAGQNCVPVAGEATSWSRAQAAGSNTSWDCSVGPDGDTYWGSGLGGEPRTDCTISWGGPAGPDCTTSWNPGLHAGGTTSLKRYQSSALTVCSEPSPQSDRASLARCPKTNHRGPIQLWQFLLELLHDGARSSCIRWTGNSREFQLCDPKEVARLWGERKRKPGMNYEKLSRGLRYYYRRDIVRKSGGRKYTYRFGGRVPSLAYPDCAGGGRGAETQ
# Method in brief: as §1
# ELF3 = target: T5, ELF3 (Homo sapiens, UniProt P78545 1-371); settings: protein: recombinant; tags: N-terminal GST; dsDNA, one strand shown
# T5 sequence: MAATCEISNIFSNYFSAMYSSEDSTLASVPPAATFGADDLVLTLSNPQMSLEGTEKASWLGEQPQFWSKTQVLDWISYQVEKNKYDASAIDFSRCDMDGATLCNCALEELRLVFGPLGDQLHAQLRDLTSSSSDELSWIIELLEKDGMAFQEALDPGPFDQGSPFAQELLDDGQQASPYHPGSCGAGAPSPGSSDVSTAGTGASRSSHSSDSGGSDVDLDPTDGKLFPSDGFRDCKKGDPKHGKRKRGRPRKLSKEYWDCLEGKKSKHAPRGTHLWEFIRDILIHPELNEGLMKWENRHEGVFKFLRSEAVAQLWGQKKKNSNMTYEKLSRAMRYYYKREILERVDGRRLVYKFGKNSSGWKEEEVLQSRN
# Method in brief: as §1
# CRX = CRX (Homo sapiens, UniProt O43186 1-299); settings: protein: recombinant; tags: N-terminal GST; dsDNA, one strand shown
# Method in brief: as §1
# ETV1 = ETV1 (Homo sapiens, UniProt P50549 1-477); settings: protein: recombinant; tags: N-terminal GST; dsDNA, one strand shown
# Method in brief: as §1
# ERF = target: T6, ERF (Homo sapiens, UniProt P50548 1-548); settings: protein: recombinant; tags: N-terminal GST; dsDNA, one strand shown
# T6 sequence: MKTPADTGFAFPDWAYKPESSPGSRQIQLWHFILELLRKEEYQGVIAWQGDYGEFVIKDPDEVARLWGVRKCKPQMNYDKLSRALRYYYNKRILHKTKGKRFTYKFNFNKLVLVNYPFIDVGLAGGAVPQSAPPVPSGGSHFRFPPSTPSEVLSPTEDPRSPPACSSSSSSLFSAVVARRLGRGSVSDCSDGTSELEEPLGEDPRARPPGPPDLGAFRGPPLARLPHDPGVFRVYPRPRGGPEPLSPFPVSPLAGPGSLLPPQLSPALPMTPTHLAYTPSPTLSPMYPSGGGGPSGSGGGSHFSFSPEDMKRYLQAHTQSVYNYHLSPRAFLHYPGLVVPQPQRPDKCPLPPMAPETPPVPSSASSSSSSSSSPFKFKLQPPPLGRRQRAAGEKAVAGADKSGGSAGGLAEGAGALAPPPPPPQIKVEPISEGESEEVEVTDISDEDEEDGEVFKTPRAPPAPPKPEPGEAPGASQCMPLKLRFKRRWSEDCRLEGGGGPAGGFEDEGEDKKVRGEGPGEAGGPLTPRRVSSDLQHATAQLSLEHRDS
# Method in brief: as §1
# ETV3L = target: T7, ETV3L (Homo sapiens, UniProt Q6ZN32 1-361); settings: protein: recombinant; tags: N-terminal GST; dsDNA, one strand shown
# T7 sequence: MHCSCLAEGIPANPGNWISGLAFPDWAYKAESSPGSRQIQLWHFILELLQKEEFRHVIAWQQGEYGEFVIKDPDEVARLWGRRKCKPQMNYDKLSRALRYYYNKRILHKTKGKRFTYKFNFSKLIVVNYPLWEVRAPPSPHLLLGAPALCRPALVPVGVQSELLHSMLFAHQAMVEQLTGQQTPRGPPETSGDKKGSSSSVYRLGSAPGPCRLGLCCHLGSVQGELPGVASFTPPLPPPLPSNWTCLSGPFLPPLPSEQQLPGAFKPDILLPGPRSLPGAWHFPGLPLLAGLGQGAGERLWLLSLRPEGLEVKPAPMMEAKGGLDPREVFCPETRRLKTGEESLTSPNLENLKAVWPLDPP
# Method in brief: as §1
# ETS2 = target: T8, ETS2 (Homo sapiens, UniProt P15036 1-469); settings: protein: recombinant; tags: N-terminal GST; dsDNA, one strand shown
# T8 sequence: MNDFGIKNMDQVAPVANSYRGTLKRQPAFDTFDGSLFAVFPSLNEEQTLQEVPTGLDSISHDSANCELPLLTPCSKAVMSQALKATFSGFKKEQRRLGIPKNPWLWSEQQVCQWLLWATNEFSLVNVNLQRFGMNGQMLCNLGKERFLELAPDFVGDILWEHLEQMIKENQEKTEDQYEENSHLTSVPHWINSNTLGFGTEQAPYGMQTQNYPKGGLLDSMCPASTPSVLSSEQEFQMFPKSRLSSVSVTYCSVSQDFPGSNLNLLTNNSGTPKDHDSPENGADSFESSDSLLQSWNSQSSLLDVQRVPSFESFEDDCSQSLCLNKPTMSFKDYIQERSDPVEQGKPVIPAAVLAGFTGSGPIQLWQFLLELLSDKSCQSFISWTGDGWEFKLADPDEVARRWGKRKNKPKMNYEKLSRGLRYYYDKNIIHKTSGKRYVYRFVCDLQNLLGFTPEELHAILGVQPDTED
# Method in brief: as §1
# SPDEF = target: T9, SPDEF (Homo sapiens, UniProt O95238 1-335); settings: protein: recombinant; tags: N-terminal GST; dsDNA, one strand shown
# T9 sequence: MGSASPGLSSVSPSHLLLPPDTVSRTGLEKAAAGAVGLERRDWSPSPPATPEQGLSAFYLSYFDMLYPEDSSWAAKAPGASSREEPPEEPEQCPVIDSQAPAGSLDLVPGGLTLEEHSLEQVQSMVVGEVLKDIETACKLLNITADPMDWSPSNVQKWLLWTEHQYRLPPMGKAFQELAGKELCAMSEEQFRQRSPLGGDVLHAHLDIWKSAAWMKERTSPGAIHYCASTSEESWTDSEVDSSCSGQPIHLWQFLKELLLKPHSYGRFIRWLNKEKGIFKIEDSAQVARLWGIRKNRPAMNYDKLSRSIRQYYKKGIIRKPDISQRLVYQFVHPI
# Method in brief: as §1
# ETV7 = target: T10, ETV7 (Homo sapiens, UniProt Q9Y603 1-341); settings: protein: recombinant; tags: N-terminal GST; dsDNA, one strand shown
# T10 sequence: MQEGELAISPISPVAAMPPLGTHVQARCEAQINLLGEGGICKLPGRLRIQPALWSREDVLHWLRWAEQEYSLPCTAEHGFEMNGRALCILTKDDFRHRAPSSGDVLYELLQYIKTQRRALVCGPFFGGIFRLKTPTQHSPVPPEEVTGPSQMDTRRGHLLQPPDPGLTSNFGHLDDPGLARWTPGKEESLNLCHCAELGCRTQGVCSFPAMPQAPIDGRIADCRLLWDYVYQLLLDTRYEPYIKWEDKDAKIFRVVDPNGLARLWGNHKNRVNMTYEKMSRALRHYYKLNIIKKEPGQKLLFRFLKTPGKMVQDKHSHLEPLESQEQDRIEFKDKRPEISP
# Method in brief: as §1
# ELF5 = target: T11, ELF5 (Homo sapiens, UniProt Q9UKW6-2 1-255); settings: protein: recombinant; tags: N-terminal GST; dsDNA, one strand shown
# T11 sequence: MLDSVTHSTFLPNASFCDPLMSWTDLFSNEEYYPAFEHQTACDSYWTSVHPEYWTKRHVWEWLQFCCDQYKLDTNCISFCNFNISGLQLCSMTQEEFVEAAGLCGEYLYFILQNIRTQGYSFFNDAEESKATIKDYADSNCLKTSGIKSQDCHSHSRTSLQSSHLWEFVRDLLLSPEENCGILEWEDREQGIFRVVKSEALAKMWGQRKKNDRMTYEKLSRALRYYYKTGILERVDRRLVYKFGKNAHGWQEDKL
# Method in brief: as §1
# ETV3 = target: T12, ETV3 (Homo sapiens, UniProt P41162-2 1-143); settings: protein: recombinant; tags: N-terminal GST; dsDNA, one strand shown
# T12 sequence: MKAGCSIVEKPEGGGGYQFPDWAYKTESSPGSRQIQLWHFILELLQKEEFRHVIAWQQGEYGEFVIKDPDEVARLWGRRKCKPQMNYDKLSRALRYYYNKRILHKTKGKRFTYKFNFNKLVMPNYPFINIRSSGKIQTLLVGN
# Method in brief: as §1
# ETV6 = ETV6 (Homo sapiens, UniProt P41212 1-452); settings: protein: recombinant; tags: N-terminal GST; dsDNA, one strand shown
# Method in brief: as §1
# ETV6, sequence (P41212 whole entry): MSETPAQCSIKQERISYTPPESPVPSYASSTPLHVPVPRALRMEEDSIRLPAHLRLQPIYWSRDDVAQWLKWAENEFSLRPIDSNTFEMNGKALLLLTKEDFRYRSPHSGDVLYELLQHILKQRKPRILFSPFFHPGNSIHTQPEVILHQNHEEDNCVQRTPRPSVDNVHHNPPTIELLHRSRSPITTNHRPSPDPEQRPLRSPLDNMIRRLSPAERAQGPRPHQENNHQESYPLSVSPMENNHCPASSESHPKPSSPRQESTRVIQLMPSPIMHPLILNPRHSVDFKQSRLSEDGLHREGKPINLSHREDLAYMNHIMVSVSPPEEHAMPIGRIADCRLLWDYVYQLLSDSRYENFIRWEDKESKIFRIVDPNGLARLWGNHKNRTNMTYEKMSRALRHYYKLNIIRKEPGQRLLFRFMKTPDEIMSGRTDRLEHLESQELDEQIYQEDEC
# HSF1, sequence (Q00613 whole entry): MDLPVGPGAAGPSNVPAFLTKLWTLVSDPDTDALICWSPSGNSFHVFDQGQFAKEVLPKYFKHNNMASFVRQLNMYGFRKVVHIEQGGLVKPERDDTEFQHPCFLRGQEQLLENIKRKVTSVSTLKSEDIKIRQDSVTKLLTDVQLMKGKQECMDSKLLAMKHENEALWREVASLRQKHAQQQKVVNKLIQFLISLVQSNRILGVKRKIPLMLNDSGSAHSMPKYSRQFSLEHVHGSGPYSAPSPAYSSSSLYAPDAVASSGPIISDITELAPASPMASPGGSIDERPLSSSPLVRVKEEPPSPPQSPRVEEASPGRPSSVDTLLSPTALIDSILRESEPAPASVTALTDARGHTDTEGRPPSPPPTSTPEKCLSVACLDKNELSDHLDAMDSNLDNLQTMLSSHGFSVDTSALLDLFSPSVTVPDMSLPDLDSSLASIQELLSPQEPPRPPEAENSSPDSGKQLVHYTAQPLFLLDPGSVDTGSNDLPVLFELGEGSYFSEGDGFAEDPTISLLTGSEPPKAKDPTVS
# ETV5, sequence (P41161 whole entry): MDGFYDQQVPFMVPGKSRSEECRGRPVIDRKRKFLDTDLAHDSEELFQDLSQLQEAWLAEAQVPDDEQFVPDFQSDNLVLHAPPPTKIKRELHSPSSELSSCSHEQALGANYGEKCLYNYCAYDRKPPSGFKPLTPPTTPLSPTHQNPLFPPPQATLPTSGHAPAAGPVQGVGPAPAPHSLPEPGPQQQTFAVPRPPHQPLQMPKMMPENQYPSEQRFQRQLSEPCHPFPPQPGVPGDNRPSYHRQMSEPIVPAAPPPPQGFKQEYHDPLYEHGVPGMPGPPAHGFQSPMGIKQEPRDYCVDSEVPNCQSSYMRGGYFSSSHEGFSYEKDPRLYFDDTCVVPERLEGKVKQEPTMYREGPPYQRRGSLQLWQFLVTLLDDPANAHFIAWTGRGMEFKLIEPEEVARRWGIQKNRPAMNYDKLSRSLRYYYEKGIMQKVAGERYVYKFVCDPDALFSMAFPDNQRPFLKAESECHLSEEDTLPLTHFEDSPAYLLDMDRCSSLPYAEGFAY
# CRX, sequence (O43186 whole entry): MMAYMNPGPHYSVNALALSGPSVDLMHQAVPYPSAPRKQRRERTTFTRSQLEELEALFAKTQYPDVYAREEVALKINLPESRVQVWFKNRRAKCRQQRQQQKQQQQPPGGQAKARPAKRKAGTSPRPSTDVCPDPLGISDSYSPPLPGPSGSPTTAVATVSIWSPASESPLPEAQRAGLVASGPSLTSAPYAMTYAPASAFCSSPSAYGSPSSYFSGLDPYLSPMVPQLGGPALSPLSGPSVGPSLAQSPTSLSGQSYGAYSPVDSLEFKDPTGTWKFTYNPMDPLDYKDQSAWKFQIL
# ETV1, sequence (P50549 whole entry): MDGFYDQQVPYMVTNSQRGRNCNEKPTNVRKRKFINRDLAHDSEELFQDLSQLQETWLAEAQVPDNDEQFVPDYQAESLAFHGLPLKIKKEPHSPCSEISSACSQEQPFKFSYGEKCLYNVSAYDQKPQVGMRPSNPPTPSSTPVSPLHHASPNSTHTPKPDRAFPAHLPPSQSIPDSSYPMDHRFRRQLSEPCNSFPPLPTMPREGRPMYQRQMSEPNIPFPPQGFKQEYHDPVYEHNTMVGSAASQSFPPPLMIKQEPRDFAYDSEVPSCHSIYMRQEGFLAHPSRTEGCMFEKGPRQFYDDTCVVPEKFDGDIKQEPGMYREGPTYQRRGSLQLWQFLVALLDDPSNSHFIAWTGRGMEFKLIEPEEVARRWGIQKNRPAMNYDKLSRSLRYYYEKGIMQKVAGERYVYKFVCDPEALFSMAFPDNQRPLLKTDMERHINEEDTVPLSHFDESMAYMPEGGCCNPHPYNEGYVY
# ELF4, sequence (Q99607 whole entry): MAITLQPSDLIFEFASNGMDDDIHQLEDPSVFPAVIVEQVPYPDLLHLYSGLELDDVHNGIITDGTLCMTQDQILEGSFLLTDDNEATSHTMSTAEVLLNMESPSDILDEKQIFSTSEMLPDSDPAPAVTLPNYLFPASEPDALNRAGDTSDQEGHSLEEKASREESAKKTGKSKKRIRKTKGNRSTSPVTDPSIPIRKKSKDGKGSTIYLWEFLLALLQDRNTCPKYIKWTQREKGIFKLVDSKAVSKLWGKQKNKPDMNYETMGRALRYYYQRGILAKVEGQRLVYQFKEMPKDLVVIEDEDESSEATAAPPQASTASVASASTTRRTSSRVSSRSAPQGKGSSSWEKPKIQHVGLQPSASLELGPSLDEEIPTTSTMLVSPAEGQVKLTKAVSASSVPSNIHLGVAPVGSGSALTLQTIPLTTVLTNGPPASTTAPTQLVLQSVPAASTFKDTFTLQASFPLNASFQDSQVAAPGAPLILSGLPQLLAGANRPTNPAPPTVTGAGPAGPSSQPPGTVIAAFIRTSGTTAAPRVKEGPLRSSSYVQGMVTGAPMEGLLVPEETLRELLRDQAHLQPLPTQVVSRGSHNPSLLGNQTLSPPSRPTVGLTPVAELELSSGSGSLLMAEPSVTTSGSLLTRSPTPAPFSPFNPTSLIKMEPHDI
sequence,measurement,setting,value
AATCCC,binding signal,FEV,"1.41 fold enrichment (6-mer frequency, TF over GST control)"
same,binding signal,ETV5,"1.3 fold enrichment (6-mer frequency, TF over GST control)"
same,binding signal,HSF1,"2.47 fold enrichment (6-mer frequency, TF over GST control)"
same,binding signal,SPIC,"1.2 fold enrichment (6-mer frequency, TF over GST control)"
same,binding signal,ELF4,"1.33 fold enrichment (6-mer frequency, TF over GST control)"
same,binding signal,ELK4,"1.28 fold enrichment (6-mer frequency, TF over GST control)"
same,binding signal,ETV2,"1.37 fold enrichment (6-mer frequency, TF over GST control)"
same,binding signal,ELF3,"1.35 fold enrichment (6-mer frequency, TF over GST control)"
same,binding signal,CRX,"3.65 fold enrichment (6-mer frequency, TF over GST control)"
same,binding signal,ETV1,"1.42 fold enrichment (6-mer frequency, TF over GST control)"
same,binding signal,ERF,"1.44 fold enrichment (6-mer frequency, TF over GST control)"
same,binding signal,ETV3L,"1.29 fold enrichment (6-mer frequency, TF over GST control)"
same,binding signal,ETS2,"1.25 fold enrichment (6-mer frequency, TF over GST control)"
same,binding signal,SPDEF,"1.36 fold enrichment (6-mer frequency, TF over GST control)"
same,binding signal,ETV7,"1.23 fold enrichment (6-mer frequency, TF over GST control)"
same,binding signal,ELF5,"1.4 fold enrichment (6-mer frequency, TF over GST control)"
same,binding signal,ETV3,"1.26 fold enrichment (6-mer frequency, TF over GST control)"
same,binding signal,ETV6,"1.42 fold enrichment (6-mer frequency, TF over GST control)"
